# Most compounds without a hit are left out; they make up all but 11% or so of the library.
# Sm TGR block – blocks Schistosoma mansoni thioredoxin glutathione reductase; Q962Y6; AID 485364; purified TGR, DTNB reduction, TNB absorbance 405 nm; Potency, µM (highest dose often 114 µM), inactives show at the highest dose activity change, negative = inhibition, usual class: inhibitors; hit rate 3% among 360,000; further: on the % scale 0 is the no-effect control and ±100 the full control effect; nearly all actives have a fitted effect of over 60% in size
#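 TGR 20 nM + NADPH 100 uM (dispensed conc.), cpd preinc 15 min RT; start with NADPH (500 uM addition) then DTNB (15 mM addition). Kinetic TNB absorbance, 405 nm filter. Four-parameter Hill fit across titration.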
# Pf growth 96h – P. falciparum growth inhibition at 96 hours; P. falciparum luciferase reporter growth, 96 h; Potency, µM (titrated, usually from 28.7 µM), inactives show at the highest dose activity change, negative = inhibition, usual class: inhibitors; hit rate 6.9% among 320,000; further: on the % scale 0 is the no-effect control and ±100 the full control effect
#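 Parasite growth measured via integrated firefly luciferase reporter in P. falciparum. Infected erythrocytes at 2% hematocrit, 0.05% parasitemia final were treated 96 hours at 37 C under 5% CO2, and luminescence was read.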
# NS1 inh – influenza NS1 inhibition; Potency, µM (doses to about 46.1 µM), for inactives: at the top dose activity, positive = more growth; hit rate 0.4% among 270,000; calls by dose curve; further: actives are rising curves; nearly all actives have a fitted effect of over 50% in size
#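 Compounds were scored for reversing the slow growth caused by influenza A NS1 in S. cerevisiae, measured by optical density at 600 nm. Assay medium contained 2% galactose at pH 6.0; NS1-free yeast of the same strain were the positive control.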
# AMA1 RON2 block – AMA1-RON2 (P. falciparum) interaction inhibition; AlphaScreen AMA1-biotinylated RON2 peptide binding; Potency, µM (top dose mostly 58.2 µM), inactives show at the highest dose activity change, negative = inhibition, most hits filed as inhibitors; hit rate 0.2% among 360,000;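 further: 0% = vehicle wells and -100% = peptide control; nearly all actives have a fitted effect of over 45% in size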
#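 AMA1 (3D7) with his tag at 25 nM final met compounds first, then biotinylated RON2 peptide at 25 nM; detection used donor plus acceptor beads, 10 µg/mL apiece, read by AlphaScreen after 30 min at room temperature.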
# Pf growth 48h – P. falciparum growth inhibition at 48 hours (one generation) | P. falciparum luciferase growth in erythrocytes, 48 h | hit rate 5.9% among 310,000 | Potency, µM (titrated, usually from 28.7 µM), for the others: top-dose activity change, negative = inhibition, most hits filed as inhibitors; further: on the % scale 0 is the no-effect control and ±100 the full control effect
#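 Firefly luciferase activity from engineered P. falciparum reports growth; inhibitors lower the luminescent signal. Cultures contained 2% hematocrit erythrocytes at 0.1% final parasitemia.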
# * hit, by the source's call; ? = inconclusive; . = not tested or not shown; [ ] = remark or other dose. Unless noted, the call rests on the fitted dose curve; in most records, active means well fitted curve in the direction sought with a large enough effect; inconclusive means small, poorly fitted or top-dose-only effect, or another doubt; inactive means no such curve, though single readings can be large; an effect the other way counts as inactive or inconclusive. Potency means the concentration at half of the fitted maximal effect.
SMILES,Sm TGR block,Pf growth 96h,NS1 inh,AMA1 RON2 block,Pf growth 48h
CC(NC(=O)c1ccccc1)c1nc2ccccc2n1Cc1ccccc1F (centres undefined),34%,-20%,-2%,.,?
COc1ccc(/C=C2\C(=N)N3N=C(CC(=O)N4CCCCC4)SC3=NC2=O)cc1,-3%,13%,11%,39%,20%
CCN(CC)c1ccc(/C=C/C(=O)C2C(=O)C=C(C)OC2=O)cc1 (centres undefined),8.9µM*,2%,.,44%,222%
COc1ccc(CN2CCN(C3CCSCC3)CC2CCO)c(C)c1C (centres undefined),35µM*,-14%,-2%,-8%,20%
CCc1cc(C(=O)NCC(c2ccc(OC)cc2)N2CCOCC2)sc1C (centres undefined),-5%,-1%,.,21%,0%
S=C(NCc1ccco1)NCc1ccco1,.,.,.,14%,.
Cc1cccc(CCN2C(N(C)C)=NC[C@@H]2CC(C)C)c1,-5%,?,.,30%,13µM*
COc1ccc(/C(CC2OC(=O)c3ccccc32)=N\NC(N)=O)cc1 (centres undefined),.,-10%,-7%,14%,20%
COc1ccc(-c2noc(N3CCCC(C(=O)Nc4ccccc4F)C3)n2)cc1 (centres undefined),-17%,10µM*,-8%,11%,5%
COc1ccccc1C/C(N)=N/OC(=O)c1cccc([N+](=O)[O-])c1C,-13%,33%,-40%,5%,9.3µM*
Cc1ccc(NC(=O)Cc2nc(CSc3nnc(-c4ccc5c(c4)OCO5)o3)cs2)cc1,-1%,3.7µM*,-7%,5%,212%
Oc1c(Br)cc(Br)cc1CNc1ccc(F)cc1,?,?,-2%,-7%,?
COc1cc(NC(=S)N2CCc3ccccc3C2)cc(OC)c1,8%,?,.,-23%,-16%[5.75 µM]
NC(=O)[C@@H]1CC2(CC(c3cccc(NC(=O)COc4ccc(Cl)cc4)c3)=NO2)CN1C(=O)c1ccccc1 (some centres undefined),12%,13µM*,0%,-11%,10µM*
Cc1nc2ccccc2c(=O)n1NC(=O)c1ccco1,-7%,-6%,8%,-6%,-10%
Cc1ccc(NC(=O)CN(C)C(=O)COc2cccc3ccc(C)nc23)cc1,.,.,.,-3%,.
O=C(Nc1ccc(Cl)cc1)Nc1ccccc1CC[N+](=O)[O-],-5%,?,.,19%,12µM*
Cc1ccc(C(=O)Nc2cccnc2)cc1Cl,2%,10µM*,-56%,-6%,56%
COc1ccc(C(=O)N2CCN=C2SC)cc1OC,0%,-1%,11%,-2%,20%
CCN(CC)CCCN1C(=O)C(O)=C(C(=O)c2sc(C)nc2C)C1c1ccc(C)o1 (centres undefined),-29%,12%[5.75 µM],-10%,.,9%
O=C1C=C(c2cccc(CO)c2)C[C@@H](c2ccc(F)cc2)C1,-3%,2.1µM*,.,1%,2.3µM*
CN(C)CCCNc1oc(-c2ccccc2Cl)nc1S(=O)(=O)c1ccccc1,-25%,?,.,0%,-26%
CCCCc1c(O)nc(SCC(=O)NCC2CCCO2)[nH]c1=O (centres undefined),0%,-6%,4%,7%,-3%
O=C1/C(=C/c2ccncc2)CCC/C1=C\c1ccncc1,11µM*,49%,.,-12%,?
CCc1nc2ccc(C(=O)NC3CCN(C)CC3)cn2c1N(C)CCC(C)C,.,.,.,0%,.
CC(=O)Nc1ccc(S(=O)(=O)N2CCSC2c2ccc(C)cc2)cc1 (centres undefined),2%,4%,?,2%,-2%
Cc1ccc(CC(=O)N2CCN(c3ccccc3F)CC2)cc1,.,?,-35%,-8%,4%
CCOC(=O)c1cc(CC)sc1N1C(=O)CC(Sc2ncccc2C(=O)O)C1=O (centres undefined),25µM*,14%[5.75 µM],.,7%,-8%[5.75 µM]

# Compound activity: PubChem, National Center for Advancing Translational Sciences (NCATS)
